From paper PMC4336329 (PLoS ONE, 2015) come the findings set out here.

Screen size: about 310,000 compounds; about 14,000 (4.5%) showed an effect of 50% or more. The effect is printed as a negative number. This is one part of a sample in which strong results are shown more often than they occur.
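Note: peak tail current of the secondary pulse compared with the same well before compound.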

The test deals with human ether-à-go-go-related gene (hERG) potassium channel (human, UniProt Q12809). Nature of the test: primary screen, population patch clamp on CHO cells stably expressing hERG; higher = less effect of the substance.
human ether-à-go-go-related gene (hERG) potassium channel, sequence (Q12809 whole entry, looked up): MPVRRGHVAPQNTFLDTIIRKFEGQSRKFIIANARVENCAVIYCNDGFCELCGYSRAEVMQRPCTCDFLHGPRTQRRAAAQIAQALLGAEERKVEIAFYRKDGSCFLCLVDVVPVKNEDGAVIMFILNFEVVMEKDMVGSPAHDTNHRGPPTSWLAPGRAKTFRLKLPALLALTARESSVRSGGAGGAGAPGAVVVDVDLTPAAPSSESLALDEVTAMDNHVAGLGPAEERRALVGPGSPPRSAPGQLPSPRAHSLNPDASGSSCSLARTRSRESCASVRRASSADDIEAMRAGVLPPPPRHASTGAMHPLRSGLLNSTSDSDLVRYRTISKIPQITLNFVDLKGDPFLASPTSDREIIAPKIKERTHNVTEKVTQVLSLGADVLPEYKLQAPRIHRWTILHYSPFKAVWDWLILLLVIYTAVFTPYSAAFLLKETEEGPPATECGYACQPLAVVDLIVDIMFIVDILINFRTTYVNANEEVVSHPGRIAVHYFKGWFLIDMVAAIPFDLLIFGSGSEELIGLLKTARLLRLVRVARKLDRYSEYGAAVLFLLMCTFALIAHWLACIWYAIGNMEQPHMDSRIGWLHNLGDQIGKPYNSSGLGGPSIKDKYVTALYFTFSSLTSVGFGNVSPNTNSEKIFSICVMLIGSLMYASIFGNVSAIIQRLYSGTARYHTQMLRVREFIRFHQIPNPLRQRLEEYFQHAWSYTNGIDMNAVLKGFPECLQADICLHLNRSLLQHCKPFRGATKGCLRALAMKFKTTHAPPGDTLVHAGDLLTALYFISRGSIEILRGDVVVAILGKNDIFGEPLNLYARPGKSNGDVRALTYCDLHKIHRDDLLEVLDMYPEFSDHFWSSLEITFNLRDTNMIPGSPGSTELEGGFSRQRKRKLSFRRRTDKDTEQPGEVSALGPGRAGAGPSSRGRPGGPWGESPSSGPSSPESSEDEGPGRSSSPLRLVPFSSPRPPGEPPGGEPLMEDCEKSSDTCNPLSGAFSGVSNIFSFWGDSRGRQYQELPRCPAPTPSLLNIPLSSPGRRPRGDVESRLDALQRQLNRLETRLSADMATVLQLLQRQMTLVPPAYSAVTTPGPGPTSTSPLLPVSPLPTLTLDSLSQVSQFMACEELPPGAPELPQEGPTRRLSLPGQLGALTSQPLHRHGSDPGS
With `O=[N+]([O-])c1cc(C(F)(F)F)ccc1Sc1nccn1Cc1ccccc1`, the “hERG current change (%, negative = inhibition) at 10uM” value was -30.3%. The value for `C1=C(CCNc2ncnc3c2cnn3-c2ccccc2)CCCC1` was 8.79%; that for `CCOc1ccc2nc(NC(=O)CN3CCN(C)CC3)sc2c1` was -15.7%. The value for `CCCn1c(=O)[nH]c(=O)c2c1nc(-c1ccc(OC(F)F)c(OC)c1)n2CCOC` was -50.5%; that for `Cc1ccc(CN(C(=O)COc2ccc(C)c(C)c2)C2CCS(=O)(=O)C2)o1` (stereo not shown) was -53.6%; that for `OC(COC(c1ccc(F)cc1)c1ccc(F)cc1)CN1CCc2ccccc2C1` (stereo not shown) was -73.7%. Then `C/C(=N\NC(=O)c1nc2ccccn2c1C)c1ccco1`, with -1.34%; and `N#CCSc1nnc(-c2cccnc2)n1-c1ccccc1`, with -7.93%; and `CCCCNS(=O)(=O)c1ccc2c(c1)oc(=O)n2CC(=O)OCC`, with 5.06%. On to `CCCNC(=O)Cn1cccc1C(=O)c1ccccc1`, for which the “hERG current change (%, negative = inhibition) at 10uM” value stood at 14.7%. With `O=C(O)c1cc2n(n1)C(C(F)(F)F)CC(c1ccco1)N2` (stereo not shown), the “hERG current change (%, negative = inhibition) at 10uM” value was found to be 22.2%. The value for `Cc1nnc(NC(=O)CN2CCN(Cc3c(Cl)cccc3Cl)CC2)s1` was 9.97%; that for `Cc1ccc(-c2noc(CN(C)C(=O)c3ccc(Br)o3)n2)cc1` was -18.7%.

For the molecule `COc1ccc(-n2nnnc2SCC(=O)N2CCCc3ccccc32)cc1OC`, the “hERG current change (%, negative = inhibition) at 10uM” value was -13.4%. For the molecule `CCCN1CCN(C(=O)CCS(=O)(=O)c2cc3c(cc2Cl)NC(=O)CO3)CC1`, the “hERG current change (%, negative = inhibition) at 10uM” value came out at -48%. Then `COc1ccc(C(=O)N2CCC(C(=O)N3CCN(c4ccc(OC)cc4)CC3)CC2)cc1`, with -43.5%.

Consider `CCN1C(=O)/C(=C2/Sc3ccc(OC)cc3N2C)SC1=Nc1cccc(O)c1`, for which the “hERG current change (%, negative = inhibition) at 10uM” value turned out to be 15.6%.

Regarding `COc1ccc(N(C)C(=O)CCS(=O)(=O)c2cccc3nonc23)c(OC)c1`, the “hERG current change (%, negative = inhibition) at 10uM” value was 1.11%. Then `S=C(NCCN1CCCCC1)Nc1ccc(Br)cc1`, with -69.1%; and `CS(=O)(=O)n1nc(-c2cccnc2)nc1NCc1ccccc1`, with 43.9%.

In the case of `CC(C)(C)n1nc2c(c1NC(=O)COc1ccc(Cl)cc1)CS(=O)(=O)C2`, the “hERG current change (%, negative = inhibition) at 10uM” value was found to be -46.5%. The value for `O=C(CN1C(=O)C2CC=CCC2C1=O)NCC(=O)Nc1ccc(F)c(F)c1F` (stereo not shown) was 7.55%; that for `O=C(Nc1ccnn1C1CCN(CCCC2CCCC2)CC1)c1ccccc1` was -73.1%; that for `O=C(Nc1cccc(-n2cnnn2)c1)c1ccc(Cl)cc1Cl` was 4.58%.

`COc1ccc2c(c1)c1c(n2C(C)=O)C(OC(C)=O)=NCC1`: the “hERG current change (%, negative = inhibition) at 10uM” value was -8.94%. Then `O=C(COc1ccc2ccccc2c1)N1CCN(C(=O)c2ccc([N+](=O)[O-])cc2)CC1`, with -76.5%; and `O=C(CN1CCCC1)Nc1ccccc1Sc1ccccc1`, with -13.5%. The value for `CS(=O)(=O)Nc1ccc(S(=O)(=O)N2CCCC2)cc1` was 8.49%; that for `Cc1ccccc1CNC(=O)CCC(=O)N1CCOc2ccc(Cl)cc21` was -24.2%; that for `Cc1ccc(OCC(=O)c2ccc3c(c2)CCCC3)cc1C` was 4.7%. The value for `CCN(CC)c1ccc(S(=O)(=O)N2CCCCC2)cc1NC(=O)C1CCC1` was -15.3%; that for `Cc1ccc(N(CCC#N)C(=O)COC(=O)c2cc(C)oc2C)cc1` was -15.3%. On to `Cc1ccc(S(=O)(=O)NCCC(c2ccc(F)cc2)c2ccco2)cc1` (stereo not shown), for which the “hERG current change (%, negative = inhibition) at 10uM” value was 10.8%. The value for `CCN1CCCC(CO)(Cc2ccccc2)C1` (stereo not shown) was 13.3%. Then `Cc1cc(C)c(OCCN2CC(C)OC(C)C2)c(Br)c1.O=C(O)C(=O)O` (stereo not shown), with -17.5%. Then `CCNS(=O)(=O)c1ccc(NC(=O)Nc2cccc(OC)c2)cc1`, with 8.01%; and `COCCCn1c(SCC(=O)OC2CCCCC2)nnc1-c1ccco1`, with -56%. In the case of `Cl.Clc1cccc(Nc2nc(N3CCOCC3)nc(N3CCOCC3)n2)c1`, the “hERG current change (%, negative = inhibition) at 10uM” value is recorded as 16.9%. Then `Cc1c(CCOC(=O)c2cc([N+](=O)[O-])cc([N+](=O)[O-])c2)sc[n+]1CC(=O)c1ccccc1.[Cl-]`, with 5.96%; and `C/C(=N\OC(=O)c1c(-c2ccccc2Cl)noc1C)c1ccncc1`, with -58.6%. Then `CC(C)CNC(=O)CN(c1ccccc1)S(=O)(=O)c1ccccc1[N+](=O)[O-]`, with 2.38%; and `O=C(Nc1cc(-c2nn(CC(=O)N3CCCCC3)c(=O)c3ccccc23)ccc1N1CCOCC1)c1ccc(Cl)cc1`, with -52.6%; and `COc1ccc(OCC(O)Cn2c(=N)n(CCN3CCCCC3)c3ccccc32)cc1.Cl` (stereo not shown), with -68.1%.
